Here are results for 6 sequences from publication PMC7862700, “An all-to-all approach to the identification of sequence-specific readers for epigenetic DNA modifications on cytosine”.

Holding throughout (experiment): DAPPL (digital affinity profiling via proximity ligation, sequencing); 10 mM Tris-HCl pH 7.5, 50 mM NaCl, 1 mM DTT, 4% glycerol, room temperature, 30 min; GST-TFs on glutathione beads, 16-mer random dsDNA library, 0.1% formaldehyde crosslink after washing; high values mean tight binding
Settings in all cases: protein: recombinant; tags: N-terminal GST; dsDNA, one strand shown

Assay [1] deals with T1, ERF (Homo sapiens, UniProt P50548 1-548).
T1 sequence: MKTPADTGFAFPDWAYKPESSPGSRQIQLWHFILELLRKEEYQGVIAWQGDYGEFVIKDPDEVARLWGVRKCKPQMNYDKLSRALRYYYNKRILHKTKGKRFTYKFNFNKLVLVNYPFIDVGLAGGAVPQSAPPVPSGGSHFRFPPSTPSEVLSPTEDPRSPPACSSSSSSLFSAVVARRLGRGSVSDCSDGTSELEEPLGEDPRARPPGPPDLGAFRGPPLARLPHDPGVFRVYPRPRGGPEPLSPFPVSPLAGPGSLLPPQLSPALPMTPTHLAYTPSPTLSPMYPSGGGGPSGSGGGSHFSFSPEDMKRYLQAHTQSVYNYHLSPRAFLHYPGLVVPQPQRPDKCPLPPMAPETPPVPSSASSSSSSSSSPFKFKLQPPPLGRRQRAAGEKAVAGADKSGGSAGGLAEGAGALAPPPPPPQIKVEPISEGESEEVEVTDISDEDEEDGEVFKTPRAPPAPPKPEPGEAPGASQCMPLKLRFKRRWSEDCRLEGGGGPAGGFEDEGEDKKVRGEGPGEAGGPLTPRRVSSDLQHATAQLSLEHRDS
In a few lines: (§1)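 Sequencing on an Illumina NextSeq500 followed washing, crosslinking with 0.1% formaldehyde, proximity ligation (BsaI/T4 ligase, 1 h, 37 °C) and PCR amplification of pools that had been incubated for 30 min at room temperature with 200 nmole of a random double-stranded 16-mer DNA library in Tris/NaCl/DTT/glycerol buffer. Each pool held DNA-barcoded human transcription factors, expressed in yeast as GST fusions and captured on glutathione beads, plus a tag-only sample. Binding signal is a hexamer's read frequency for a factor divided by its frequency in the tag-only sample.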

Assay [2] addresses T2, ETV3L (Homo sapiens, UniProt Q6ZN32 1-361).
T2 sequence: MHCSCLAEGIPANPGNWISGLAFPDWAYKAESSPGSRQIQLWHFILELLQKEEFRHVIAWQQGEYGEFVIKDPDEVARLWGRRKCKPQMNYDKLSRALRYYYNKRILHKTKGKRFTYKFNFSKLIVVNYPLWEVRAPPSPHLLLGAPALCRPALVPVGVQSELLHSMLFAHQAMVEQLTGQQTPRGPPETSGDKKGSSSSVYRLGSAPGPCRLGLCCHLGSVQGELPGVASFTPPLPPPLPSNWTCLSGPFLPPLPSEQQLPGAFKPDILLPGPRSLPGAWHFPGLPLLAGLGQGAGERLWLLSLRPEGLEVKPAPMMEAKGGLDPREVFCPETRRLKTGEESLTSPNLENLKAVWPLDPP
In a few lines:
as §1

The target of assay [3] is T3, ETS2 (Homo sapiens, UniProt P15036 1-469).
T3 sequence: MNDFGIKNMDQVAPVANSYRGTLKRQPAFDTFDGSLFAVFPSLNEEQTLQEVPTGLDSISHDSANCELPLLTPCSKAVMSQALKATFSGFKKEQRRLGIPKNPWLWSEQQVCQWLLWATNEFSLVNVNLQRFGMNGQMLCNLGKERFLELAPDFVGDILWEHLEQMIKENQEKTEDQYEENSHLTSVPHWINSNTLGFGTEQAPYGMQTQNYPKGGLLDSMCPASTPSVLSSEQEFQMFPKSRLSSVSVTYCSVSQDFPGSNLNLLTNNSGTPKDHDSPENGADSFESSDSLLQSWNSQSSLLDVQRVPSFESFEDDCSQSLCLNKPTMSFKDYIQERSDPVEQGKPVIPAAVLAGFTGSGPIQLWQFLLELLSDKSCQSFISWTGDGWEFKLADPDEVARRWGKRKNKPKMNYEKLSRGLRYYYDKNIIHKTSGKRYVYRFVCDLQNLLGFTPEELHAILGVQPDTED
In a few lines:
as §1

Assay [4] addresses T4, SPDEF (Homo sapiens, UniProt O95238 1-335).
T4 sequence: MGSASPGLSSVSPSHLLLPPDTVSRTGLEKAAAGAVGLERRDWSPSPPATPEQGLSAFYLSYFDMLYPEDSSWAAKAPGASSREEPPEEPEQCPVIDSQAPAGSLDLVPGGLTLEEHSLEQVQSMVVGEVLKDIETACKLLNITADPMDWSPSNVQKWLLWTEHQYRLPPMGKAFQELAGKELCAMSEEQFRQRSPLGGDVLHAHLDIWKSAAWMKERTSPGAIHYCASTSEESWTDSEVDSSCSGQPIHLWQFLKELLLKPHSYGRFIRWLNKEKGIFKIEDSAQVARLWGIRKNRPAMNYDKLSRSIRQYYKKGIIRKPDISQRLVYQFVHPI
In a few lines: as §1

Assay [5] deals with T5, ETV7 (Homo sapiens, UniProt Q9Y603 1-341).
T5 sequence: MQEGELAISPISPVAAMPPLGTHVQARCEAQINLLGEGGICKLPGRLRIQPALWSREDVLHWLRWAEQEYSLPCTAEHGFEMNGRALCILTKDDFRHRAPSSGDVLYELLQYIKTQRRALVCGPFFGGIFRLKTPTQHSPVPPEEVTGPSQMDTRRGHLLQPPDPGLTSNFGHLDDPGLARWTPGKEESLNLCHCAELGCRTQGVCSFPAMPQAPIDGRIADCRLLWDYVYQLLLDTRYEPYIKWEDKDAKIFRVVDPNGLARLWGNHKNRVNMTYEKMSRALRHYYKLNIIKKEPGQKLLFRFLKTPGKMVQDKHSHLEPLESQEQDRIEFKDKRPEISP
In a few lines: as §1

Assay [6] concerns the target T6, ELF5 (Homo sapiens, UniProt Q9UKW6-2 1-255).
T6 sequence: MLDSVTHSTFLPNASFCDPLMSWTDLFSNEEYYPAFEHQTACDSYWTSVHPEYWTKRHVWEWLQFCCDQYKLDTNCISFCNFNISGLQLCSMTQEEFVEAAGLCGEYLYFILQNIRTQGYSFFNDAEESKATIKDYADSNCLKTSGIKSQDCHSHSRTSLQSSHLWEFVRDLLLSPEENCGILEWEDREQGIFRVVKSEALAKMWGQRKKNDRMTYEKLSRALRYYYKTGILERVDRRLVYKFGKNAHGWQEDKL
In a few lines: as §1

Assay [7] addresses T7, ETV3 (Homo sapiens, UniProt P41162-2 1-143).
T7 sequence: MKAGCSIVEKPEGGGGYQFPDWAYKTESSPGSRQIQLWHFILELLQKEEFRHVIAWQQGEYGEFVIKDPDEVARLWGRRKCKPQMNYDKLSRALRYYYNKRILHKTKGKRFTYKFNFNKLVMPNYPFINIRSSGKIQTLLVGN
In a few lines: as §1

Assay [8] deals with ETV6 (Homo sapiens, UniProt P41212 1-452). The method in brief: as §1
ETV6, sequence (P41212 whole entry): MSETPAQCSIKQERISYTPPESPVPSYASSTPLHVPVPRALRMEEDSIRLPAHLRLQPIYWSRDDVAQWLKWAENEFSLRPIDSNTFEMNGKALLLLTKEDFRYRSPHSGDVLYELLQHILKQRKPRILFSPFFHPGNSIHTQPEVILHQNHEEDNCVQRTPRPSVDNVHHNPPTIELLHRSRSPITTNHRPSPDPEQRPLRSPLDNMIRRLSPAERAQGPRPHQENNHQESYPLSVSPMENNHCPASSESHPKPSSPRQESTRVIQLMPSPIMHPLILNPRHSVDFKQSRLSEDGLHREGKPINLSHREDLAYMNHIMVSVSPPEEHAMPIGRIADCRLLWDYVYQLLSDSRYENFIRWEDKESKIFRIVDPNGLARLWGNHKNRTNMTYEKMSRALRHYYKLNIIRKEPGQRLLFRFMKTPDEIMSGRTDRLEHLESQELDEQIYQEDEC

Turning to AACGAA, the binding signal in assay [1] was 1.12 fold enrichment (6-mer frequency, TF over GST control); in assay [2], 1.16 fold enrichment (6-mer frequency, TF over GST control); in assay [3] it was 1.18 fold enrichment (6-mer frequency, TF over GST control); in assay [4], 1.1 fold enrichment (6-mer frequency, TF over GST control); in assay [5] it was 1.25 fold enrichment (6-mer frequency, TF over GST control); in assay [6] it was 1.09 fold enrichment (6-mer frequency, TF over GST control). Also, the binding signal in assay [7] was 1.11 fold enrichment (6-mer frequency, TF over GST control); in assay [8], 1.17 fold enrichment (6-mer frequency, TF over GST control).

Take GTCCTC: the binding signal was 1.19 fold enrichment (6-mer frequency, TF over GST control) in assay [1]; 1.22 fold enrichment (6-mer frequency, TF over GST control) in assay [2]; 1.14 fold enrichment (6-mer frequency, TF over GST control) in assay [3]; 1.19 fold enrichment (6-mer frequency, TF over GST control) in assay [4]; 1.39 fold enrichment (6-mer frequency, TF over GST control) in assay [5]; 1.32 fold enrichment (6-mer frequency, TF over GST control) in assay [6]. Besides, the binding signal is 1.2 fold enrichment (6-mer frequency, TF over GST control) in assay [7] and 1.06 fold enrichment (6-mer frequency, TF over GST control) in assay [8].

Consider CCCCCG, for which the binding signal is 1.17 fold enrichment (6-mer frequency, TF over GST control) in assay [1]; 1.13 fold enrichment (6-mer frequency, TF over GST control) in assay [2]; 1.06 fold enrichment (6-mer frequency, TF over GST control) in assay [3]; 1.13 fold enrichment (6-mer frequency, TF over GST control) in assay [4]; 1.05 fold enrichment (6-mer frequency, TF over GST control) in assay [5]; 1.07 fold enrichment (6-mer frequency, TF over GST control) in assay [6]. Also, the binding signal in assay [7] is 1.22 fold enrichment (6-mer frequency, TF over GST control); in assay [8], 1.12 fold enrichment (6-mer frequency, TF over GST control).

For CATGGT, the binding signal in assay [1] is 1.24 fold enrichment (6-mer frequency, TF over GST control); in assay [2] it was 1.27 fold enrichment (6-mer frequency, TF over GST control); in assay [3], 1.25 fold enrichment (6-mer frequency, TF over GST control); in assay [4] it was 1.13 fold enrichment (6-mer frequency, TF over GST control); in assay [5] it was 1.16 fold enrichment (6-mer frequency, TF over GST control); in assay [6] it was 1.16 fold enrichment (6-mer frequency, TF over GST control). Also, the binding signal was 1.25 fold enrichment (6-mer frequency, TF over GST control) in assay [7] and 1.2 fold enrichment (6-mer frequency, TF over GST control) in assay [8].

Turning to CACCGA, the binding signal in assay [1] is 1.05 fold enrichment (6-mer frequency, TF over GST control); in assay [2], 1.02 fold enrichment (6-mer frequency, TF over GST control); in assay [3] it was 1.12 fold enrichment (6-mer frequency, TF over GST control); in assay [4] it was 1.04 fold enrichment (6-mer frequency, TF over GST control); in assay [5], 1.11 fold enrichment (6-mer frequency, TF over GST control); in assay [6], 1.04 fold enrichment (6-mer frequency, TF over GST control). The binding signal in assay [7] was 1.01 fold enrichment (6-mer frequency, TF over GST control); in assay [8], 1.03 fold enrichment (6-mer frequency, TF over GST control).

Turning to TGGACA, the binding signal in assay [1] is 1.08 fold enrichment (6-mer frequency, TF over GST control); in assay [2] it was 1.06 fold enrichment (6-mer frequency, TF over GST control); in assay [3], 1.12 fold enrichment (6-mer frequency, TF over GST control); in assay [4], 1.04 fold enrichment (6-mer frequency, TF over GST control); in assay [5], 1.06 fold enrichment (6-mer frequency, TF over GST control); in assay [6], 1.02 fold enrichment (6-mer frequency, TF over GST control). Further, the binding signal in assay [7] is 1.06 fold enrichment (6-mer frequency, TF over GST control); in assay [8], 1.09 fold enrichment (6-mer frequency, TF over GST control).
